Compound activity as filed in PubChem BioAssay.
Giardia killer: Small Molecules that selectively kill Giardia lamblia: qHTS; 340,000 compounds, 0.15% hits; Giardia lamblia trophozoite viability; activity change, % at 7.66 µM, hits read low; in the data active = activity change below about -80%; inconclusive = between about -30% and that limit;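 also: parasites exposed to compound for two days anaerobically before the ATP read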
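Giardia trophozoites, 100 cells per well, were exposed to compounds for 48 hrs at 37 deg C under anaerobic conditions; viability was then read as ATP content by bioluminescence after 15-30 min at room temperature.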
ELG1 DNA repair: qHTS screen for small molecules that inhibit ELG1-dependent DNA repair in human embryonic kidney (HEK293T) cells expressing luciferase-tagged ELG1. Potency, µM (series often up to 46.1 µM), actives largely listed as inhibitors. HEK293T ELG1-luciferase reporter, luminescence, 16 h; DNA damage induced by 5-fluorouridine. 330,000 compounds, 2.3% hits; also: nearly all actives have a fitted effect of over 55% in size
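Step one: seed 2,000 cells per well. Step two: pin-transfer compound or DMSO alongside 5-fluorouridine. Step three: incubate 16 hr, 37 °C, 5% CO2. Step four: add ONE-Glo, wait 30 min, read luminescence.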
FBPA coupling cs: qHTS Assay for Inhibitors of Fructose-1,6-bisphosphate Aldolase from Giardia Lamblia: Coupling assay counterscreen; coupling enzyme system counterscreen, AmpLite Red fluorescence; activity change, negative = inhibition, % at 58.2 µM, hits read low; 290,000 compounds, 0.67% hits; in the data active = activity change below about -30%
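Counterscreen lacking aldolase: glyceraldehyde-3-phosphate coupling-enzyme reagent preincubated 10 min at RT with compound (at 57.5 uM final), then substrate/coupling system with AmpLite Red added; fluorescence read at 525/598 nm after 20 min RT.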
Sfp inh: qHTS Assay for Inhibitors of Bacillus subtilis Sfp phosphopantetheinyl transferase (PPTase) | 4'-phosphopantetheinyl transferase ffp (Bacillus subtilis), Q9F4F7 | Biochemical Sfp PPTase activity, qHTS | Potency, µM, most hits filed as inhibitors | 310,000 compounds, 3.5% hits | AID 1490, 2009;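 also: the enzyme is Sfp with the accession as filed and its product quenches rhodamine fluorescence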
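Step 1, compound plus 15 nM Sfp-PPTase, 15 min, room temperature. Step 2, add rhodamine-CoA (5 uM) and BHQ-2-YbbR (12.5 uM). Step 3, read 525/598 nm fluorescence at 0 and 30 min.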
Each line names hits and unclear results; the compound was inactive in the other large screens; ! = not confirmed by another sample. Compounds with a hit are over-represented: about 5.5% of the library has one in this group of screens. Unless noted, calls follow the shape of the dose curve; as a rule, active = well fitted curve in the direction sought with a large enough effect; inconclusive = small, poorly fitted or top-dose-only effect, or another doubt; inactive = no such curve, though single readings can be large; an effect the other way counts as inactive or inconclusive.

CCNc1nc2c(c(=O)n(Cc3ccccc3)c(=O)n2C)n1Cc1ccccc1	ELG1 DNA repair 13µM
COc1ccc(/C=C2\CCCc3c2nc2ccccc2c3C(=O)O)cc1OC	ELG1 DNA repair inconclusive, FBPA coupling cs -33, Sfp inh 35µM (no result: Giardia killer)
COc1cc2oc(-c3ccccc3)cc(=O)c2cc1O	none (no result: Giardia killer, ELG1 DNA repair)
CCOC(=O)C1CCN(Cc2cccc(OCc3ccccc3)c2)CC1	none
CCNc1ccc(C(=O)N/N=C/c2c(C)nn(-c3ccccc3)c2N2CCCC2)cc1[N+](=O)[O-]	ELG1 DNA repair 21µM
O=C(NCCCCNC(=O)c1ccccn1)c1ccccn1	Sfp inh 79µM
CC(C)CCNC(=O)c1ccc(C2SCC(=O)N2Cc2ccco2)cc1 (stereo not given)	ELG1 DNA repair inconclusive, Sfp inh 8.9µM
Cc1nc(=S)n(-c2ccccc2)[nH]1	Sfp inh inconclusive
COc1ccc(-n2c(SCC#N)nc3c(sc(=S)n3-c3ccccc3)c2=O)c(OC)c1	Sfp inh 14µM
O=[N+]([O-])c1ccc(NNC(=S)Nc2ccccc2)cc1	ELG1 DNA repair inconclusive, Sfp inh 3.5µM
Cc1ccc(-c2cc(C(=O)Nc3ccncc3)c3ccccc3n2)cc1	ELG1 DNA repair inconclusive (no result: FBPA coupling cs, Sfp inh)
COc1cc(NC2c3ncccc3C(=O)N2Cc2ccco2)cc(OC)c1 (stereo not given)	ELG1 DNA repair inconclusive, Sfp inh 45µM
Cn1c(CCN2CCN(c3ccccn3)CC2)nc2cc(NS(=O)(=O)c3ccccc3)ccc21	ELG1 DNA repair 9.2µM
C#CCOc1c(Br)cc(/C=C2/C(=O)ON=C2C)cc1OCC	none
Cc1ccc(C(C(=O)NC(C)(C)C)N(CC2CCCO2)C(=O)Cn2nnc(-c3ccc(C)o3)n2)cc1 (stereo not given)	Sfp inh 56.2µM
Cc1ccc(C)c(S(=O)(=O)Nc2ccccc2C(=O)Nc2cc(C)on2)c1	ELG1 DNA repair 26µM
COC(=O)C(Cc1c[nH]c2ccccc12)NC(=O)C1CC1 (stereo not given)	none
CC(=O)N1CCOc2ccc(S(=O)(=O)N3CC(C)CC(C)C3)cc21 (stereo not given)	none
Cn1c(=O)[nH]c(=O)c2c1nc(N1CCN(CCO)CC1)n2Cc1ccccc1	none
CCOC(CCn1c(SCC(=O)Nc2cc(C)on2)nc2ccccc2c1=O)OCC	ELG1 DNA repair 21µM
Cn1c(=O)c(C(=O)COC(=O)c2cc(-c3ccco3)nc3ccccc23)c(N)n(Cc2ccccc2)c1=O	ELG1 DNA repair inconclusive, Sfp inh 32µM (no result: Giardia killer)
CCOc1ccc(C(=O)C2CCN(CC(=O)Nc3ccccc3N3CCOCC3)CC2)cc1	ELG1 DNA repair 21µM
Cn1c(=O)c2[nH]c(COc3ccc(C(C)(C)C)cc3)nc2n(C)c1=O	ELG1 DNA repair 5.8µM
CC(=O)c1ccc(-n2c(CCC(=O)O)ccc2-c2cccs2)cc1	Sfp inh 20µM
Cc1nc2ccccc2c(=O)n1/N=C/c1ccc(O)c(O)c1O	FBPA coupling cs -45, Sfp inh 7.1µM
O=c1[nH]c2ccccc2c2cn(-c3ccccc3)nc12	ELG1 DNA repair inconclusive
Cc1nn(-c2ccccc2)c(C)c1C(=O)OCC(=O)N1c2ccccc2NC(=O)C1(C)C	ELG1 DNA repair 18µM
CCCCCc1cc(=O)oc2c(C(CCN(CC)CC)c3ccc(OC)cc3)c(OC)cc(OC)c12 (stereo not given)	Sfp inh 56µM
O=C(Nc1ccc(Cl)c(S(=O)(=O)N2CCOCC2)c1)c1ccc2c(c1)OCCO2	ELG1 DNA repair 23µM
O=C(c1ccc(Cl)cc1)c1oc2ccccc2c1CS(=O)c1ccccc1 (stereo not given)	ELG1 DNA repair inconclusive, Sfp inh 45µM
N#C/C(=C\c1ccc(O)c(O)c1)C(=O)NCCCCc1ccccc1	Sfp inh 79.4µM (no result: Giardia killer, ELG1 DNA repair)
COc1ccc(-c2cnc(NCc3cc4c(cc3[N+](=O)[O-])OCO4)n2C)cc1	Sfp inh 50µM
Cc1cccc(N2CCN(C(=O)Cn3cnc4c3c(=O)n(C)c(=O)n4C)CC2)c1C	Giardia killer inconclusive, ELG1 DNA repair 21µM
CC(C)(C)C(=O)c1sc2nc(-c3cccs3)cc(C(F)(F)F)c2c1N	Sfp inh 22µM
S=c1[nH]cc(-c2ccccc2)n1-c1cccc(Cl)c1	none
COc1ccc2c(c1)O[C@@H](c1ccc3c(c1)OCO3)[C@H](OC(=O)NS(=O)(=O)c1ccc(F)cc1)C2=O	none (no result: Giardia killer, ELG1 DNA repair)
Cc1ccc(C2=[N+]([O-])C3(CCCCC/C3=N\NC(N)=S)N(O)C2(C)C)o1 (stereo not given)	Sfp inh 71µM (no result: Giardia killer)
CCN(CC)CCNC(=O)c1ccc(NC(=O)c2ccc(S(=O)(=O)N3CCCCCC3)cc2)cc1	ELG1 DNA repair inconclusive (no result: FBPA coupling cs, Sfp inh)
CC(C)(C)OC(=O)N1Cc2[nH]c3ccccc3c2C[C@@H]1C(=O)O	none (no result: FBPA coupling cs, Sfp inh)
COc1cnc(-c2ccccn2)nc1N(C)c1ccccc1	ELG1 DNA repair inconclusive, Sfp inh 50.1µM
COC(=O)[C@@H]1C2CC3c4[nH]c5cc(OC)ccc5c4CCN3CC2C[C@H](OC(=O)c2cc(OC)c(OC)c(OC)c2)C1OC (stereo not given in full)	none (no result: Giardia killer, ELG1 DNA repair)
O=C(Nc1cccc(O)c1)c1cc(-c2ccccc2Cl)on1	Giardia killer inconclusive, ELG1 DNA repair inconclusive
O=C(COC(=O)c1cc([N+](=O)[O-])ccc1N1CCOCC1)c1ccc(OC(F)F)cc1OC(F)F	ELG1 DNA repair 21µM (no result: FBPA coupling cs, Sfp inh)
Cc1ccc2c(c1)cc(CN(Cc1ccco1)C(=O)COc1ccccc1)c1nnnn12	ELG1 DNA repair 21µM
O=C(CSc1nnc(Cn2c(=O)sc3ccccc32)n1-c1ccccc1)Nc1nccs1	Sfp inh 79.4µM
COc1ccccc1-n1c(-c2cc(-c3ccc(F)cc3)n[nH]2)n[nH]c1=S	Sfp inh 10µM
O=S(=O)(c1ccccc1)N1CCC(O)(CSc2ccc(F)cc2)CC1	ELG1 DNA repair inconclusive
Cc1noc(C)c1NC(=O)Nc1cccc2c1O[C@@H](CN(C)C(=O)Nc1ccc3c(c1)OCO3)[C@@H](C)CN([C@H](C)CO)C2=O	none (no result: FBPA coupling cs, Sfp inh)
COc1ccc(Oc2ncc3nc(-c4cc(F)cc(F)c4)c(=O)n(CCC#N)c3n2)cc1	none (no result: Giardia killer, ELG1 DNA repair)
CC(C)OCCCNC(=S)Nc1ccc(S(N)(=O)=O)cc1	FBPA coupling cs -65, Sfp inh 2.2µM
Cc1cc(SCc2ccc(Br)cc2)nc(=O)[nH]1	ELG1 DNA repair inconclusive
Cc1ccc(/C=C/C(=O)c2ccccc(=O)c2O)cc1C	ELG1 DNA repair 21µM, Sfp inh inconclusive
COCCN(CCOC)S(=O)(=O)c1ccc(C(=O)Nc2nnc(COC)o2)cc1	none
O=C(c1ccc2n[nH]nc2c1)N1CCN(c2ccc(C(F)(F)F)cn2)CC1	none (no result: FBPA coupling cs, Sfp inh)
Cc1ccc(/C=N/NC(=O)CSc2nnc(-c3ccc(Cl)cc3)n2-c2ccccc2)o1	ELG1 DNA repair inconclusive
